An excerpt weighted towards active compounds, which were near 2.8% of everything screened.
Mito fusion act – qHTS Assay for Small Molecule Inhibitors of Mitochondrial Division or Activators of Mitochondrial Fusion | S. cerevisiae fusion-defective mutant growth rescue, CellTiterGlo 48 h | Potency, µM (top dose mostly 46.1 µM), without a hit: at the highest dose growth rescue (activation), hits mostly activators | 0.23% of 320,000 active; note: % of control where 0% means no effect; nearly all actives have a fitted effect of over 45% in size
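Read-out: ATP-based luminescence (CellTiterGlo, 10 min ambient) reporting growth of fusion-defective ts yeast after 48 hours at 37C on glycerol/ethanol YPEG medium in the presence of compound.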
GLP1R ag – qHTS of GLP-1 Receptor Agonists. Glucagon-like peptide 1 receptor (Homo sapiens), P43220. HEK293 GLP-1R CRE-luciferase, luminescence, 4-6 h; cells express a hypersensitive GLP-1R form. Potency, µM (doses to about 45.6 µM), for the others: at the top dose activation, hits mostly activators. 0.007% of 380,000 active; note: % of control where 0% means no effect
Target sequence (P43220 whole entry, looked up): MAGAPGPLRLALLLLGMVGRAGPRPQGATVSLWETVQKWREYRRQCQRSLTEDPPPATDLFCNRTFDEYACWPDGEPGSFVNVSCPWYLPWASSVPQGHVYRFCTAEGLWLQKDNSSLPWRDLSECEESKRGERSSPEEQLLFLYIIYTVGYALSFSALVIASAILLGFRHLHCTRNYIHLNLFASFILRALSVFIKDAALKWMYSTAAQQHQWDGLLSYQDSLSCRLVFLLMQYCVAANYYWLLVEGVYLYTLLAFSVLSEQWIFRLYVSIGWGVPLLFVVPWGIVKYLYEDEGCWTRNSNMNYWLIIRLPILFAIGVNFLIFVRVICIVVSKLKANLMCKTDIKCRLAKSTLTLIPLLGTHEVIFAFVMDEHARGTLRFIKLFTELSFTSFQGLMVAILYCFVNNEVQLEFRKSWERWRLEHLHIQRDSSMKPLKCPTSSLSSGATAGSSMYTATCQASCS
BRCA1 expr act – qHTS Assay to Identify Small Molecule Activators of BRCA1 Expression; 1.1% of 380,000 active; Potency, µM (doses to about 46.1 µM), for the others: top-dose activation, most hits filed as activators; MCF7-BRCA1-FFLuc reporter, luminescence, 48 h; response scale: scaled: vehicle 0%, 10 µM genistein 100%; note: nearly all actives have a fitted effect of over 80% in size
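First, MCF7-BRCA1-FFLuc cells (2000/well) attach for 2 h; next, compounds are pin-added and incubated 48 h at 37 °C; finally, luciferase reagent is added and luminescence read after 15 min.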
HEK293 tox – qHTS of GLP-1 Receptor Inverse Agonists: Cytotox Screen; Potency, µM (highest dose often 38.3 µM), without a hit: at the highest dose activity change, negative = inhibition, usual class: inhibitors; HEK293 cAMP-luciferase reporter cells, luminescence, 24 h; 0.13% of 410,000 active;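 note: loss of luciferase light is scored as toxicity; % is set by controls: 0 for no effect and ±100 for the full control effect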
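Luminescence readout: signal drop marks cytotoxicity. Plated cells grew 12 h at 37 °C, 5% CO2, received 23 nL compound for 24 h, then got luciferase reagent, read after 12 min at RT.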
GLP-1R inv ag – qHTS of GLP-1 Receptor Inverse Agonists (Inhibition Mode) | AID 624417, 2012 | Potency, µM (highest dose often 38.3 µM), for the others: at the top dose activity change, negative = inhibition, usual class: inhibitors | HEK293 GLP-1R CRE-luciferase, luminescence, 24 h; GLP-1R form is constitutively active | Glucagon-like peptide 1 receptor (Homo sapiens), P43220 | 1.6% of 410,000 active; note: % is set by controls: 0 for no effect and ±100 for the full control effect; nearly all actives have a fitted effect of over 55% in size
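Cells are plated, allowed 12 hours at 37 deg C, then treated with compounds for 24 hr before luciferase detection reagent is added and luminescence is read after 12 min at room temperature. The HEK293 line carries constitutively active GLP-1R with a cAMP-responsive reporter.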
* = called active by the depositor; ? = inconclusive; . = not tested or not shown; ! = not active in a repeat. Calls come from the whole dose curve; as a rule, active = well fitted curve in the direction sought with a large enough effect; inconclusive = small, poorly fitted or top-dose-only effect, or another doubt; inactive = no such curve, though single readings can be large; an effect the other way counts as inactive or inconclusive. Potency is the fitted concentration of half-maximal effect.

SMILES | Mito fusion act | GLP1R ag | BRCA1 expr act | HEK293 tox | GLP-1R inv ag
COc1cccc(CNC(=O)C(C)n2ccc3cc(S(=O)(=O)N4CCCCCC4)ccc32)c1 (configuration not stated) | 11.8% | 3.6% | -57.2% | -6.7% | 12.6µM*
O=C(CNCc1ccccc1Cl)Nc1ccc2c(c1)OCCO2 | -14.3% | -1.3% | 10µM* | -0.2% | 0.2%
COc1ccc(NCC(O)Cn2c(C)c(C)c3ccccc32)cc1 (configuration not stated) | -5.3% | 14.3% | -46.9% | -7.8% | ?
N/C(=N\OC(=O)c1ccccc1)c1cccnc1 | -3.0% | -6.1% | 11.2µM* | -6.0% | 20.0%
COC(=O)c1cc(-c2ccc(C)cc2)n[nH]1 | 4.0% | 17.1% | 10µM* | 4.8% | 19.5%
CC1CCc2c(sc(NC(=O)CSc3ncn[nH]3)c2C#N)C1 (configuration not stated) | 10.4% | 3.7% | -83.3% | -6.0% | -7.7%
COc1ccc(CNC(=O)N2CCc3nc(Nc4cc(OC)c(OC)c(OC)c4)ncc3C2)cc1 | . | 0.8% | 3.2% | -15.3% | -13.1%
Cc1nn(-c2ccccc2)c(N2CCCCC2)c1/C=N/NC(=O)c1ccncc1 | -0.4% | 10.0% | -17.7% | 10.6% | ?
Cc1ccc(-c2nc(C#N)c(NCCc3ccccn3)o2)cc1 | 0.4% | -11.3% | 3.55µM* | 4.2% | 51.7%
CCOC(=O)c1ccc(Nc2c(OCC)c(=O)c2=O)cc1 | -1.3% | -1.2% | -12.4% | 5.6% | -10.8%
CCOc1ccc(N(CC(=O)Nc2ccc(OC)cc2)S(C)(=O)=O)cc1 | 0.3% | 31.8% | ? | 3.5% | 20.6%
COc1ccc(C(=O)NCC2OCCc3ccccc32)c(O)c1 (configuration not stated) | 14.5% | -0.8% | 11.2µM* | 2.3% | -4.1%
CS(=O)(=O)N1CCc2cc(C(=O)Nc3ccc(Cl)c(C(F)(F)F)c3)ccc21 | . | . | -47.3% | ? | 10µM*
Cc1ccc(-c2nc3ccccc3s2)cc1NC(=S)NC(=O)c1ccccc1 | -3.2% | -16.4% | -28.1% | 0.6% | 0.5%
COc1ccc(-c2cc(C)no2)cc1S(=O)(=O)N1CCN(c2ccccc2F)CC1 | 11.3% | 8.1% | -35.2% | 8.1% | 10µM*!
COC(c1ccccc1)c1nnc(CCC(=O)N(C)Cc2cccc(-n3cccn3)c2)o1 (configuration not stated) | -1.8% | 23.8% | 12.6µM* | -7.3% | -22.7%
Cc1ccc(C)c(N2CCN(C(=O)CCS(=O)(=O)c3ccc4c(c3)CCN4C(=O)C3CC3)CC2)c1 | 11.2µM* | -0.2% | -5.7% | 0.5% | ?
Cc1ccc(Cn2ccc(=O)c(OCc3ccccc3)c2C)cc1 | -1.7% | 4.0% | 11.2µM* | -1.7% | -12.3%
CCc1ccc(NC(=O)C2CCN(S(=O)(=O)c3ccc4c(c3)CC(C)N4C(C)=O)CC2)cc1 (configuration not stated) | -0.6% | -0.6% | -36.7% | -22.1% | ?
CCOc1ccc(Cn2c(CNS(=O)(=O)c3ccc(Cl)s3)nc3cccnc32)cc1 | . | . | . | 1.9% | -6.2%
Cn1c(=O)c2[nH]c(=O)[nH]c2n(C)c1=O | . | -1.1% | -0.2% | 2.4% | 9.9%
COc1ccc(CC(=O)Nc2ccc(S(=O)(=O)Nc3onc(C)c3C)cc2)cc1OC | -2.0% | 1.3% | 5.4% | 0.5% | -3.3%
Cc1ccc2c(=O)cc(C(=O)NCc3ccccc3)oc2c1C | 12.6µM* | 5.2% | -9.6% | 14.1% | 7.5%
CC1CC(C)CN(C(=O)c2ccc3c(c2)N(Cc2ccccc2)CCS3)C1 (configuration not stated) | ? | 19.1% | -24.3% | -16.0% | 11.2µM*
O=S(=O)(c1ccccc1)N1CCN(Cc2ccccc2C(F)(F)F)CC1 | 20.3% | 6.9% | 8.4% | -9.7% | ?

High-throughput results from PubChem.
